# Measurements from PubChem BioAssay AID2315 (National Center for Advancing Translational Sciences (NCATS), 2010).
# The campaign covered roughly 290,000 compounds. About 27,000 (9.3%) were called active. No stated cut-off is given here; in the data, active means inhibition mostly above about 28% (no sharp cut-off); inactive means mostly below about 43%. For the sample, actives were picked, then their nearest neighbours and some compounds at random.
# Test: A qHTS for Small Molecule Inhibitors of Shiga Toxin; further: 0% is about no effect
# Details: Vero cells, Shiga toxin protein synthesis inhibition reporter; at 38.7 µM, hits give high values
row,SMILES,inhibition
1,Cc1ccn2c(c1)nc(=O)c1cc(S(=O)(=O)N3CCC(C)CC3)ccc12,14.3% (inactive)
2,NNC(=O)CNC(c1ccccc1)c1cc(Cl)ccc1NC(=O)c1ccccc1 (stereo not drawn),-4.52% (inactive)
3,Cc1cccc(C(=O)N2CCCC(Nc3ccc(C(C)C)cc3)C2)n1 (stereo not drawn),19.6% (inactive)
4,O=C(Nc1nnc(SCc2ccc(Cl)cc2Cl)s1)C1COc2ccccc2O1 (stereo not drawn),-4.34% (inactive)
5,O=C(Nc1cccc(F)c1)c1coc(=O)c(Br)c1,-10.4% (inactive)
6,C=CCC1=C/C(=C\c2c(N)n3nc(CC(=O)N4CCOCC4)sc3nc2=O)C=C(OC)C1=O,-1.44% (inactive)
7,O=C(Nc1cccc(-c2nnc(-c3ccccc3)o2)c1)C1CCCO1 (stereo not drawn),85% (active)
8,COc1cc(/C=C/C(=O)O)cc(S(=O)(=O)Nc2ccccc2C(=O)NCCc2ccccc2)c1OC,55.3% (inactive)
9,CC(NC(=O)CNC(=O)Cc1cccc2ccccc12)c1ccc(S(N)(=O)=O)cc1 (stereo not drawn),-8.32% (inactive)
10,Cc1cccc(NC(=S)N2CCCC(c3nc4ccccc4[nH]3)C2)c1 (stereo not drawn),-11.2% (inactive)
11,COCCCNC(=S)N1CCN(c2nc(-c3cccc(OC)c3)cs2)CC1,21.1% (inactive)
12,Cc1ccccc1OC/C(O)=C(\C#N)c1nc2ccccc2[nH]1,-10.2% (inactive)
13,O=C(O)CCc1cccnc1,-4.95% (inactive)
14,COC1=C(N2CCOCC2)C(=O)c2ccccc2C1=O,-6.31% (inactive)
15,COC(=O)[C@H](Cc1ccccc1)NC(=O)N1CC(C)OC(C)C1 (stereo partly drawn),-8.27% (inactive)
16,CC(=O)c1cnc(SCCN2C(=O)c3ccccc3C2=O)nc1C,-12.2% (inactive)
17,COc1ccccc1Nc1ncnc2c1oc1ccccc12,53.4% (active)
18,COc1ccc(C)cc1NC(=O)CN(C)S(=O)(=O)c1ccc2c(c1)n(C)c(=O)c(=O)n2C,3.45% (inactive)
19,CCOC(=O)C1CCN(C(=O)CN2C(=O)c3cccnc3Oc3ccc(C)cc32)CC1,-9.03% (inactive)
20,COc1ccccc1CNS(=O)(=O)CC12CCC(CC1=O)C2(C)C (stereo not drawn),-4.21% (inactive)
21,Cc1[nH]c(C)c(S(=O)(=O)N2CCC(C)CC2)c1C(=O)N1CCCC1,-4.27% (inactive)
22,CCOc1cc(C2C(C(=O)c3ccco3)=C(O)C(=O)N2Cc2ccccc2)ccc1O (stereo not drawn),-8.41% (inactive)
23,Cc1c(NC(=S)NCc2ccc(F)cc2)cccc1[N+](=O)[O-],-13.6% (inactive)
24,Fc1ccc(-c2ccc(CNCc3ccccn3)o2)cc1Cl,2.57% (inactive)
25,Cc1ccc(C(=O)OCc2nc(N)nc(Nc3ccccc3C)n2)cc1,-11.7% (inactive)

row,SMILES,inhibition
1,CCCCSc1nnc(-c2ccc(C)cc2)o1,63.2% (active)
2,COc1ccc2c(c1OC)C(=O)OC2c1c(O)nc(SC)n(-c2ccccc2)c1=O (stereo not drawn),-8.28% (inactive)
3,COc1cc(OC)c(NS(=O)(=O)c2cn(C)cn2)cc1Cl,11.1% (inactive)
4,COc1ccc(C)cc1-n1nnnc1SCC(=O)c1cc(C)n(Cc2ccco2)c1C,-3.11% (inactive)
5,Cc1ccc(C)c(S(=O)(=O)N2CCN(C(=O)Nc3ccccc3)CC2)c1,17.4% (inactive)
6,Nc1cccc(CCc2nc3ccccc3[nH]2)c1,91.8% (active)
7,CCN(C(=O)COc1ccc(C(=O)c2ccccc2)cc1)c1ccccc1,-10.2% (inactive)
8,O=C(C1CCN(S(=O)(=O)c2ccc(Br)s2)CC1)N1CCN(c2ccccc2)CC1,14.2% (inactive)
9,CN(CCC1CCOCC1)C(=O)CC1C(=O)NCCN1Cc1cccc(F)c1 (stereo not drawn),-4.33% (inactive)
10,Cc1cc(OC(C)C(=O)Nc2ccc(S(=O)(=O)Nc3onc(C)c3C)cc2)cc(C)c1Cl (stereo not drawn),-8.09% (inactive)
11,O=C1c2cccc3cccc(c23)C(=O)N1c1cccc(O)c1,-6.01% (inactive)
12,Oc1ccc(-n2nnnc2SCc2c(F)cccc2Cl)cc1,-2.08% (inactive)
13,Cc1ccc(Nc2nc(-c3sc(NC(=O)c4ccccc4)nc3C)cs2)cc1,16.8% (inactive)
14,CC(=O)c1ccc(S(=O)(=O)N2CCC3(CC2)OCCO3)cc1,-3.96% (inactive)
15,CCOC(=O)N1CCN(S(=O)(=O)c2ccc(-n3cnnn3)cc2)CC1,5.66% (inactive)
16,COc1cccc(S(=O)(=O)NCc2ccc(C(=O)NCc3ccccn3)cc2)c1,-7.83% (inactive)
17,COC(=O)CSc1nc(C)c2ccc(OC)cc2n1,44.6% (active)
18,O=C(NCCCn1ccnc1)c1cc2c(s1)CCCC2,-5.02% (inactive)
19,Cc1ccc(CN(C)Cc2cc(=O)oc3cc(C)c(Cl)cc23)cc1,7.75% (inactive)
20,CC(NC(=O)c1cccc2ccccc12)c1ccc2c(c1)CCCC2 (stereo not drawn),-3.09% (inactive)
21,O=C(Cn1cnc([N+](=O)[O-])n1)NCCc1ccccc1,17.3% (active)
22,O=C(CCc1ccccc1F)N1CCN(c2ccccc2)CC1,-0.211% (inactive)
23,O=C(CN1CCN(CC(=O)Nc2ccc3c(c2)OCO3)CC1)Nc1ccc(F)cc1,-14.4% (inactive)
24,CCOc1ccccc1NC(=O)Cc1cccs1,-4.91% (inactive)
25,CC(=O)N1C(=O)C2(Nc3ccccc3N2)c2ccccc21,-7.58% (inactive)

row,SMILES,inhibition
1,O=C(Cn1ccc2cc(S(=O)(=O)N3CCCC3)ccc21)NCc1ccccc1,-6.39% (inactive)
2,CC1CCN(C(=S)NC(=O)c2ccccc2Br)CC1,14.3% (inactive)
3,COc1ccccc1NC(=O)C1CCCN(c2cc(C)nc3ncnn23)C1 (stereo not drawn),2.25% (inactive)
4,Oc1cccc(/C=N/Nc2ccc(Cl)nn2)c1O,60.3% (active)
5,Cc1ccc(CS(=O)(=O)c2ncc(Cl)c(C(=O)Nc3nnc(C)s3)n2)cc1,116% (active)
6,Cc1ccc(S(=O)(=O)Nc2ccc3ncccc3c2)cc1,-8.08% (inactive)
7,O=C(OCc1nc2ccccc2[nH]1)C1CCCCC1,29.7% (active)
8,Cc1cc(C)n(C(=O)CCNC(=O)c2ccccc2Cl)n1,-4.34% (inactive)
9,CN1C2C=C(N(C(=O)c3ccc(Cl)cc3)c3ccccc3)CC1CC2 (stereo not drawn),-14.6% (inactive)
10,COc1cc(NC(=O)CCNC(=O)Cn2ccc3ccccc3c2=O)cc(OC)c1OC,11.7% (inactive)
11,CCCC1=Nc2cc(C(=O)NCCN3CCCC3)ccc2Sc2ccccc21,-5.59% (inactive)
12,O=C(CC1N=C2c3ccccc3N=C(SCc3ccccc3Cl)N2C1=O)NCc1ccco1 (stereo not drawn),38.1% (active)
13,O=c1cc(Cl)c2ccccc2n1-c1ccccc1,-8.33% (inactive)
14,O=C(c1cccc([N+](=O)[O-])c1)N1CCN(Cc2ccccc2)CC1,-0.104% (inactive)
15,COc1ccc(C(=O)Nc2cc(C)c(NC(=O)c3ccccc3OC)cn2)cc1,37% (inactive)
16,COc1cnc(-c2ccccn2)nc1Oc1ccc(C(C)(C)C)cc1,1.11% (inactive)
17,C=CCn1c(SCc2c(C)noc2C)nc2sc3c(c2c1=O)CCC(C)C3 (stereo not drawn),-12.7% (inactive)
18,CC(C)(C)c1ccc(Oc2ccc(N)cc2)cc1,-23.2% (inactive)
19,O=C(Cn1cnc2c(cnn2-c2ccc(F)cc2)c1=O)NCCc1ccccc1,-0.429% (inactive)
20,CCOC(=O)c1c(C)[nH]c(C2=NNC(=NC(C)COC)SC2)c1C (stereo not drawn),75.1% (active)
21,CC(=O)NCCC(=O)Nc1cc(S(=O)(=O)N2CCCCC2)ccc1Oc1cccc(C)c1,-10.6% (inactive)
22,COC(=O)CSc1nnc(NC(=O)CCc2ccccc2)s1,10.7% (inactive)
23,COc1cc(OC)cc(C(=O)Nc2ccc(-c3nc4ccccc4o3)c(O)c2)c1,35.4% (inactive)
24,c1csc(-c2nnc(COc3ccc4c(c3)OCO4)o2)c1,100% (active)
25,Cc1ccc(S(=O)(=O)N2CCN(c3ccccc3)CC2)cc1C,-9.21% (inactive)

row,SMILES,inhibition
1,O=C(N/C(=C\c1ccc(O)cc1)C(=O)N1CCCCC1)c1ccccc1,11.3% (inactive)
2,CS(=O)(=O)N(Cc1ccccc1)c1ccc(C(=O)NN=C2CCCCCC2)cc1,0.281% (inactive)
3,O=C(c1ccc(CSc2ccccc2)cc1)N1CCCCCC1,17.6% (active)
4,Cc1ccc(NS(=O)(=O)c2ccc3c(c2)NC(=O)CO3)cc1,-11.9% (inactive)
5,O=C1c2ccccc2C(=O)N1CCOc1ccc(F)cc1,90.8% (active)
6,Cn1c(SCc2nc3ccccc3s2)nnc1-c1ccc2c(c1)OCO2,59% (active)
7,Cc1ccc(-n2ncc(C(=O)NC3CC3)c2C2CCN(C(=O)OC(C)(C)C)CC2)c(C)c1,16.2% (inactive)
8,CCC(=O)Nc1nnc(S(=O)(=O)N(CC(C)C)c2ccccc2)s1,1.25% (inactive)
9,CC(=O)Oc1ccc(C(=O)Nc2nccs2)cc1,45.7% (active)
10,O=[N+]([O-])c1cccc(S(=O)(=O)NCc2ccccn2)c1,-7.29% (inactive)
11,OCCCNc1nccc(-c2cc(Nc3cccc(Cl)c3)ncn2)n1,51.3% (active)
12,CC(C)(C)OC(=O)NCCCCCC(=O)N/N=C/c1coc2ccccc2c1=O,69.6% (active)
13,CCNC(=O)CCc1nc(-c2ccc(C)cc2)no1,34.3% (inactive)
14,CCOc1ccc(OCC(=O)Nc2c3c(nn2C(C)(C)C)CS(=O)(=O)C3)cc1,-5.61% (inactive)
15,Cc1cc2ccccn2c1C(=O)c1cccc(F)c1,21% (inactive)
16,O=C(Nc1ccn(Cc2ccccc2)n1)c1cccc(F)c1,63.4% (active)
17,CC(C)Cn1c(N)c(C(=O)NCc2cccs2)c2nc3ccccc3nc21,-13.1% (inactive)
18,COc1cccc(-c2nc(CS(=O)CC(=O)NCc3ccc(F)cc3)c(C)o2)c1 (stereo not drawn),-9.69% (inactive)
19,COc1ccc(CN2CCCC(N3CCc4ccccc4C3)C2)c(O)c1 (stereo not drawn),-7.05% (inactive)
20,O=c1c2ccccc2nnn1CSc1nnnn1-c1ccccc1,62.9% (inactive)
21,O=C(NCC(=O)N(c1ccccc1)C(C(=O)NCC1CCCO1)c1ccccc1)c1cccs1 (stereo not drawn),-3.3% (inactive)
22,COc1ccc(/C=C/c2nnc(NC(=O)C(C)C)s2)cc1,42.3% (active)
23,CSc1ccccc1OCc1cc(C(=O)N(C)CCc2c(C)n[nH]c2C)no1,-3.19% (inactive)
